Assay outcomes (PubChem)
Only some compounds are listed: those with a hit (about 1.6% of all), similar ones and a draw of the others.
eIF4H FP inh: inhibitors of RNA binding by human eIF4H. Q15056. eIF4H fluorescence polarization binding assay. inhibition, % at 35 µM. actives 0.94% (n = 290,000);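 further: calls also rest on retests at 20 µM and on dose response follow-up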
PABP FP inh: blocks human PABP binding to poly(A) RNA. inhibition, % at 35 µM. fluorescence polarization. AID 2014. P11940. actives 1% (n = 290,000);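 further: calls also rest on retests at 20 µM and on dose response follow-up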
eIF4E 4G PPI: inhibitors of eIF4E and eIF4G interaction in translation initiation; P63073+Q04637; TR-FRET eIF4E-eIF4GI(517-606) binding, 2 h; inhibition, % at 21.7 µM; actives 0.37% (n = 220,000);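 active means inhibition above about 30%, limit read from the data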;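 further: 0% = full FRET control wells and 100% = background wells lacking eIF4GI fragment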
PERK inh: blocks human PERK kinase; Q9NZJ5; CHO PERK-DD fusion, SEAP luminescence translation reporter; inhibition, % at 5.6 µM; actives 0.17% (n = 220,000);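 active means inhibition above the mean inhibition of all tested compounds plus 3 SD, set separately per screening campaign, cut at about 2.9% in these data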;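 further: PERK kinase domain activated by AP20187 dimerizer at 100 nM; 0% = DMSO with dimerizer and 100% = rapamycin at 8.4 µM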
Target sequence (Q9NZJ5 whole entry, looked up, the tested form may be a part): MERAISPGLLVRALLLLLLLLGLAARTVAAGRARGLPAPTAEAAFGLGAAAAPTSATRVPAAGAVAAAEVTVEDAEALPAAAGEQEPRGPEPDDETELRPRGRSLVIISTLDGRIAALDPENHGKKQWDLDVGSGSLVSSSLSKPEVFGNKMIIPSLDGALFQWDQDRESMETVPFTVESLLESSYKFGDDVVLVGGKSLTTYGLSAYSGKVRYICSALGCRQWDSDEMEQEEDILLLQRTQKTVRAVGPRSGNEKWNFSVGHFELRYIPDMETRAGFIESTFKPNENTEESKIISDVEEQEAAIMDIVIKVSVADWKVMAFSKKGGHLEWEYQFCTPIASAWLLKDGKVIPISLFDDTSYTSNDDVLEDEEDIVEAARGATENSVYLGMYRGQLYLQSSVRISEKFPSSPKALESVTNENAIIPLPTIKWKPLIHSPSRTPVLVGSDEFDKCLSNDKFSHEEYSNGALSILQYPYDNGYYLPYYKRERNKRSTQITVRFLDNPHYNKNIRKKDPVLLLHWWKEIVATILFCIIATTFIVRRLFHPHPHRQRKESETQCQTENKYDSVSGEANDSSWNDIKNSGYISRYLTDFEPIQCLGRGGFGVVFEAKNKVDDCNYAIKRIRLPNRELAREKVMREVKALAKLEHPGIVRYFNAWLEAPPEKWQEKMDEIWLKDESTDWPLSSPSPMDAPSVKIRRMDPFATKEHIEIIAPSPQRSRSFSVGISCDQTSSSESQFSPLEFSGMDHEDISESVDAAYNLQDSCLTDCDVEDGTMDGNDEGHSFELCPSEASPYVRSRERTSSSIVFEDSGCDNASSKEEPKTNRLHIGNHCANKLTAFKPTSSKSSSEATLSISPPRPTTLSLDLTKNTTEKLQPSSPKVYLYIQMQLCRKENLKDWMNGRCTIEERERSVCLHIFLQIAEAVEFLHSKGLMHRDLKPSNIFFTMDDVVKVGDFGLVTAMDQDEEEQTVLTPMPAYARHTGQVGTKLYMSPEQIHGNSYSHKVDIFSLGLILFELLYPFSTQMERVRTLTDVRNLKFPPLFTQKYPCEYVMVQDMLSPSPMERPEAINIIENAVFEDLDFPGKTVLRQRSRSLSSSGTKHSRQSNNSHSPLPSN
PABP1 MLLE inh: blocks PAM2 peptide binding to the PABP1 MLLE domain. P11940. GST-MLLE / FITC-PAM2 fluorescence polarization. inhibition, % at 20 µM. actives 0.36% (n = 360,000). AID 588489; in the data active means inhibition above about 35%, passing the limit was not always enough;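 further: plate controls were DMSO wells with GST-MLLE for no effect and wells lacking GST-MLLE protein for full effect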
An asterisk follows results filed as active; ? = inconclusive; · = no result shown; + = active, no number; [ ] = dose if it differs, or a comment. Unless noted, how the calls were made is not given here.

SMILES	eIF4H FP inh	PABP FP inh	eIF4E 4G PPI	PERK inh	PABP1 MLLE inh
O=[N+]([O-])c1cc(CN2CCOCC2)c2cccnc2c1O	?	4	33*	1	·
N#C/C(=C\c1ccc(Sc2nc3ccccc3[nH]2)o1)c1ccccc1	-8	-2	·	-1	-73
C/C(=N\NC(=O)c1ccc(-n2cnnn2)cc1)c1ccc(Cl)cc1	·	·	·	·	2
O=C1C=C(N2CCCCC2)C2(CCCCC2)O1	-3	-7	0	0	0
O=C1C2=C(SCCS2)C(=O)N1CCCO	101*	111*	1	0	58*
Cc1nc2cc(-c3sccc3-n3cccc3)nn2c(C)c1C	3	10	0	-1	1
CC(=O)Nc1ccc2nc3ccccc3nc2c1	35	36	-1	0	42*
Cc1ccc(CNS(=O)(=O)c2ccc([N+](=O)[O-])cc2)cc1	6	3	·	·	1
CC(C)N(C(=O)Nc1ccc2nsnc2c1)C(C)C	101*	83*	3	1	·
Cc1ccc(OCC(=O)Nc2ccc(S(=O)(=O)N(C)C3CCN(C)CC3)cc2)c(C)c1	-2	72*	·	·	-107
CC1(C)CCc2cc(S(=O)(=O)N3CCN(S(=O)(=O)c4c(F)cccc4F)CC3)ccc2O1	·	·	·	·	-6
CSc1ccc(C=NNc2ccc(S(=O)(=O)Nc3ccccc3C(=O)O)cc2[N+](=O)[O-])cc1	·	·	·	·	-6
COC(=O)c1ccc(CSc2nc3scc(-c4cccs4)c3c(=O)[nH]2)o1	54*	20*	-2	0	-17
CCn1cnc2c1c(=O)n(CC(=O)NCC(F)(F)F)c(=O)n2Cc1ccccc1	99*	+	1	1	-54
O=C(O)c1cccc(-c2noc(-c3cccc(Cl)c3)n2)c1	·	·	·	·	2
Cc1ccc(Oc2nc3c(C)cccn3c(=O)c2/C=C(\C#N)C(N)=O)cc1	78	34	41*	-1	0
CCCCc1cc(=O)oc2cc(C)c(CN3CCCC3)c(O)c12	60*	62*	-5	1	-38
CCCc1nnc(NC(=O)CCC(=O)N2CCN(S(=O)(=O)c3ccc(F)cc3)CC2)s1	-6	-1	5	1	-5
CC(=O)Nc1ccc(N(C(=O)c2ccco2)C(C(=O)NC2CCCC2)c2ccncc2)cc1 (stereo not drawn)	-19	-3	·	·	-4
CCCCCCCCCCCCCCCC[n+]1ccc(C(N)=O)cc1	-9	3	78*[fluorescence artefact?]	0	-91
Oc1ccc(CNc2ccccc2)c2cccnc12	20	3	4	0	41*
O=C(CN1C(=O)/C(=C/c2ccco2)SC1=S)NC1CCS(=O)(=O)C1 (stereo not drawn)	74*	51*	·	·	26
CC(CS(=O)(=O)c1ccc2c(c1)NC(=O)CS2)C(=O)NCc1ccccc1Cl (stereo not drawn)	67	25*	·	·	-28
O=C(CSc1ncnc2ccccc12)Nc1ccc2c(c1)OCO2	-5	2	-1	0	5
CCCCN1/C(=C/c2cccc[n+]2C)Sc2cc(NC(C)=O)ccc21	0	61*	·	·	-142
SMILES	eIF4H FP inh	PABP FP inh	eIF4E 4G PPI	PERK inh	PABP1 MLLE inh
COc1c(S(=O)(=O)NCCCN2CCOCC2)ccc(Cl)c1Cl	-1	3	86*	0	45*
COc1ccc(C(=O)N=C2SC3CS(=O)(=O)CC3N2c2ccc(C(C)=O)cc2)cc1 (stereo not drawn)	-4	-8	·	·	12
O=C(O)c1cc(Br)ccc1NN=C1CCCCC1	8	49	-10	1	22
Cc1ccc(-c2c(C)c(-c3ccc(F)cc3)nc(N)c2C#N)o1	76*	75*	6	0	1
COc1ccc(NC(=O)c2ccc(N3C(=O)C4CC=C(Cl)CC4C3=O)cc2)cc1 (stereo not drawn)	38	11	·	·	-3
Cc1ccc(-c2csc(NC(=O)CSc3nc4ccccc4c(=O)n3CCCN(C)C)n2)cc1	-8	27	31*	0	-6
C=CCCCCCCCCc1nc(SCC(C)=O)n[nH]1	-3	-2	-1	2	-45
CCOc1ccc(OCCC(=O)Nc2cccc(S(=O)(=O)N3CCCC3)c2)cc1	·	·	·	·	-5
O=C(C1COc2ccccc2O1)N1CCCC1 (stereo not drawn)	-5	-8	-6	2	14
COc1ccc(OC)c(N=c2oc3cc(O)ccc3cc2C(N)=O)c1	6	-7	0	0	-3
Cc1ccc(N2CC(C(=O)Nc3cc(C)on3)CC2=O)cc1 (stereo not drawn)	7	8	-5	2.9*	2
COc1ccc(/C=C/C(=O)NC(=S)Nc2ccc(S(=O)(=O)Nc3nccnc3OC)cc2)cc1	-3	-6	6	1	38*
CN1C(=O)/C(=C2\SC(=S)N(NC(=O)c3cccnc3)C2=O)c2ccccc21	15	22	·	·	36
CC(C)c1ccc(NS(=O)(=O)c2ccc(-n3cccn3)cc2)cc1	88*	74*	·	·	15
